# Assay outcomes: PubChem BioAssay, The Scripps Research Institute Molecular Screening Center
# A selection: hits, their analogues and other compounds. The true share with any hit is near 2.4%.
# M1 PAM: human CHRM1 positive allosteric modulation | CHO-K1 hM1, Fluo-8 calcium fluorescence, ACh EC20; 0% = ACh EC20, 100% = maximal ACh | P11229 | 360,000 tested, 0.088% active | activation, % at 3 µM; in the data active means activation above about 19%, passing the limit was not always enough
# Target sequence (P11229 whole entry, looked up): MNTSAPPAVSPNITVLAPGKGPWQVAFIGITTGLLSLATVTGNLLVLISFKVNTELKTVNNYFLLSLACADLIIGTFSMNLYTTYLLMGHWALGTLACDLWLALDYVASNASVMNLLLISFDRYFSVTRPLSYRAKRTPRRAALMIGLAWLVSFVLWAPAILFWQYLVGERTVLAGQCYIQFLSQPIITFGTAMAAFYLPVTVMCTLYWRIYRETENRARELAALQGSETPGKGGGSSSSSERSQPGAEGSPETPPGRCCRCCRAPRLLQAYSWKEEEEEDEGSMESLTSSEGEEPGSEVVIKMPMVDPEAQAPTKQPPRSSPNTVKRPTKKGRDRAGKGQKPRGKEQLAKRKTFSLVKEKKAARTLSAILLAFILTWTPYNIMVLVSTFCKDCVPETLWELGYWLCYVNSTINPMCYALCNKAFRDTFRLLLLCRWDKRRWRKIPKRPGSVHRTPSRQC
# CHO-K1 Ca antag: nonselective inhibitor or artifact in parental CHO-K1 cells. inhibition, % at 3 µM. ATP-induced calcium, Fluo-8 fluorescence. 360,000 tested, 0.6% active;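 active means inhibition above a per-plate cutoff, the plate's mean sample inhibition plus 3 SD, cut at about 24% in these data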;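 further: 0% = DMSO plus EC80 ATP and 100% = DMSO alone without ATP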
# M1 ag: activates human CHRM1 receptor; P11229; CHO-K1 hM1, Fluo-8 calcium fluorescence, agonist mode; 0% DMSO, 100% acetylcholine EC100; activation, % at 3 µM; AID 588814; 360,000 tested, 0.33% active;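 active means activation above the run's mean compound activation plus 3 SD, cut at about 16% in these data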;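 further: peak over basal fluorescence ratio within a 140 s kinetic read after compound addition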
# M1 antag: blocks human M1 muscarinic receptor. inhibition, % at 3 µM. 360,000 tested, 1.3% active. P11229. AID 588852. CHO-K1 hM1, Fluo-8 calcium fluorescence, ACh EC80 antagonist;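 active means percent inhibition above its own plate's cutoff, namely the mean of that plate's compound wells plus 3 SD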;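 further: peak over basal fluorescence ratio during 140 s after agonist addition; 0% = ACh EC80 plus DMSO and 100% = DMSO alone without agonist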
# M1 PAM parental: nonselective activator or artifact in parental CHO-K1 calcium assay; 360,000 tested, 0.02% active; ATP EC20, Fluo-8 calcium fluorescence; 0% at ATP EC20, 100% at ATP max; AID 602247; activation, % at 3 µM;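 active means activation above the run cutoff, the mean activation of all test compounds plus 3 SD, cut at about 40% in these data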;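 further: peak over basal fluorescence ratio in a 140 s read after ATP addition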
# CHO-K1 Ca ag: M1 agonist counterscreen hit in parental CHO-K1 cells | Fluo-8 calcium fluorescence; scaled to maximal ATP response, vehicle zero | activation, % at 3 µM | 360,000 tested, 0.48% active; in the data active means activation above about 15%;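 further: untransfected CHO-K1 host cells lacking M1 receptor as counterscreen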
# The depositor's hits bear a star.
SMILES,M1 PAM,CHO-K1 Ca antag,M1 ag,M1 antag,M1 PAM parental,CHO-K1 Ca ag
Cc1ccc(/C=C/C(=O)NCCCN2CCN(CCCNC(=O)/C=C/c3ccc(C)cc3)CC2)cc1,6,-11,-8,-10,15,0
C=C1C(=O)OCC2C(C(=O)O)=CC3C(C)C(C)=CC123 (stereo not given),-3,22,3,-1,-7,1
CCCCCCCCCCC[N+](C)(C)CC/C=C1/c2ccccc2Sc2ccc(Cl)cc21,-30,-14,-10,99*,3,3
CC(C)(C)C(=O)NC(=S)NNC(=O)C(c1ccccc1)c1ccccc1,-24,47*,114*,91*,-32,107*
CC(C)(C)c1ccc(C(CC(=O)O)NC(=O)C23CC4CC(CC(C4)C2)C3)cc1 (stereo not given),20,1,4,-8,12,0
CCn1cc(S(=O)(=O)CC(=O)Nc2cccc(C)c2)c2ccccc21,8,-7,1,-12,18,2
CCCCC1(c2ccc(F)cc2)NC(=O)N(CC(=O)Nc2ccc(N3CCOCC3)cc2)C1=O (stereo not given),9,-10,16*,-2,26,8
COc1ccc(-c2ccc(C(=O)NCc3ccc(F)c(F)c3)c3occc23)c(C)c1,-4,-11,-5,3,15,3
COc1ccc(NS(=O)(=O)c2ccc(OCC(=O)N3CCCC3)cc2)cc1,-2,-7,4,3,20,17*
O=C(Nc1ccc(OCC(F)(F)C(F)F)c(C(F)(F)F)c1)c1ccccc1O,-16,24*,5,20*,10,10
COc1ccc(C(O)c2cnc(C)n2Cc2ccccc2)cc1 (stereo not given),-3,1,-4,4,1,2
COc1cc(-c2cc3nc(NCc4cccc(Cl)c4)ccn3n2)cc(OC)c1OC,-8,-13,-4,0,15,3
O=[N+]([O-])c1ccc(N2CCN(C(=S)Nc3ccc(F)cc3F)CC2)cc1,-5,24*,-2,29,-16,11
Cc1cc(NC(=O)COc2ccc(Cl)cc2Cl)n(-c2ccccc2)n1,-1,10,-3,0,-3,1
O=C(Nc1cc(C(F)(F)F)ccc1-n1cncn1)c1ccc(-c2ccccc2)cc1,6,-15,-3,-11,2,0
Cc1cc(C)c2nc(N3CCC(C(=O)NCCCN4CC(C)CC(C)C4)CC3)sc2c1 (stereo not given),-27,-10,-10,82*,27,2
c1cnc(N2CC[N+]3(CCCC3)CC2)nc1,-23,-3,-6,33*,13,0
Cc1cccn2c(=S)[nH]nc12,-4,26*,0,10,-13,0
CC[C@@H](C)[C@@H]1CN([C@@H](CN2CCC[C@H]2CN2C(N)=NC[C@H]2CC(C)C)C(C)C)C(=N)N1CCc1ccc(Cl)c(Cl)c1,-27,-1,-11,32,14,0
Cc1cc(C)c2c(n1)nn1c(N3CCN(c4ccccc4)CC3)cc(C)nc21,-6,33*,-6,19,-10,-1
Cc1ccc(CNC(=O)C2COc3ccccc3O2)cc1 (stereo not given),1,-12,-2,9,7,0
COc1ccc(CN2CCN(C(=O)CCC(=O)Nc3nnc(C(F)(F)F)s3)CC2)cc1F,-9,-28,-3,9,9,7
CCOC(=O)C(C(=O)OCC)c1cc(Br)c2noc3c2c1C(=O)c1ccccc1-3,2,23,8,35*,12,8
COc1ccc(NC(=O)CN(C)C(=O)c2cc(-c3ccc(OC)cc3)nc3ccccc23)cc1,-10,0,-2,29*,0,5
O=C(Nc1ccc(F)cc1)Nc1cc(OCC(F)(F)F)cc(OCC(F)(F)F)c1,-18,32*,1,18,-13,14
SMILES,M1 PAM,CHO-K1 Ca antag,M1 ag,M1 antag,M1 PAM parental,CHO-K1 Ca ag
O=C(c1cccs1)N1CCN(C23CC4CC(CC(C4)C2)C3)CC1,-23,-3,-6,72*,10,2
CN(Cc1ccccc1)c1nc2c(c(=O)n(C)c(=O)n2C)n1CCCc1ccccc1,-17,11,-3,34*,10,3
COc1ccc(CN2C(=O)CS/C2=N/N=C/c2cccs2)cc1,-12,25*,2,36,-12,10
CCc1noc(C)c1C(=O)OCC(=O)N(C)c1c(N)n(Cc2ccccc2)c(=O)[nH]c1=O,-1,7,-2,7,-14,0
Cc1ccc(NC(=O)C2(c3ccccc3)CCOCC2)cc1,13,-5,-13,-3,12,1
COc1ccc(C2C(C#N)=C(SCC(=O)Nc3ccc(C)cc3)NC3=C2C(=O)CC(C)(C)C3)cc1 (stereo not given),-15,-4,21*,85*,0,0
CCOC(=O)c1ccc(S(=O)(=O)Nc2ccccc2-c2nnn(CC)n2)cc1,-32,-3,-6,47*,-13,14
O=C(c1ccncc1)N1CCN(C2CCC(c3ccccc3)CC2)CC1 (stereo not given),-2,-11,0,11,4,2
COc1cc(NC(=O)c2cc([N+](=O)[O-])ccc2NC(=O)CN2CCN(c3ccccn3)CC2)cc(OC)c1,-11,-4,-4,34*,-2,2
CCN(CC)S(=O)(=O)c1cccc(NC(=S)NC(=O)/C=C/c2ccc(S(=O)(=O)N3CCOCC3)cc2)c1,-7,27*,-5,14,-14,1
CCOC(=O)C1=CCN(S(=O)(=O)c2ccccc2C)C1c1ccccc1 (stereo not given),7,26*,-10,-1,-7,1
CN1CCCCC1CCN1c2ccccc2Sc2ccc(S(C)=O)cc21 (stereo not given),-25,-10,-8,99*,21,0
CCOC(=O)C1=C(C)Nc2nc3ccccc3n2C1c1ccc(O)cc1 (stereo not given),2,-6,-1,-3,0,0
S=C1NCCN1CC1CCN(CCC23CC4CC(CC(C4)C2)C3)CC1,-31,-7,-11,85*,-11,0
O=c1ccc(-c2ccc(S(=O)(=O)N3CCCCC3)o2)n[nH]1,1,17,-2,-1,-25,0
CCN(CC)c1ccc2c(c1)OC(N)=C(C#N)C2c1cccnc1 (stereo not given),-11,-10,22*,-4,19,17*
CCOC(=O)N1CCC(NC(=O)C2CCCN(Cc3nc(-c4ccc(CC)cc4)oc3C)C2)CC1 (stereo not given),-9,24*,-2,11,1,7
O=C(NC1CCN(Cc2ccccc2)CC1)C1CCCN(c2nnc(-n3cccc3)s2)C1 (stereo not given),-8,-12,-12,-4,19,-1
COc1ccc(NS(=O)(=O)c2ccc(OCC(=O)N3CCOCC3)cc2)cc1Cl,-3,3,-1,8,12,8
